{"source": "PubChem BioAssay AID1209", "about": "(Sanford-Burnham Center for Chemical Genomics, 2008)", "note": "About 810 (0.43%) of roughly 190,000 compounds were called active. This is one part of a sample in which actives are shown more often than they occur. Values without a mark were called inactive. Rule as the data show it: active = inhibition above about 50%; inactive = the rest.", "data": [{"biological_target": "Mannose-6-phosphate isomerase (Homo sapiens) (UniProt P34949)", "sequence (P34949 whole entry, looked up)": "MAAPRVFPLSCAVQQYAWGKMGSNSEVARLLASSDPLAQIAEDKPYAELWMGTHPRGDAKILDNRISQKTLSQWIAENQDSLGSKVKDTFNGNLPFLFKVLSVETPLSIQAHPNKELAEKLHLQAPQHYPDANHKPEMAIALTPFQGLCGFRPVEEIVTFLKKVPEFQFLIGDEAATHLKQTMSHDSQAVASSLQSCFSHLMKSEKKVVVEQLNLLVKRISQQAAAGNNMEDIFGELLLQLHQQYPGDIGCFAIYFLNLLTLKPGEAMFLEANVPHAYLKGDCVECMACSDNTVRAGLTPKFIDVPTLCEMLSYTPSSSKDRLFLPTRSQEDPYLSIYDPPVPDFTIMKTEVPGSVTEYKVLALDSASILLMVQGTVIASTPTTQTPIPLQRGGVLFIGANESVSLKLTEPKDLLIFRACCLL", "assay": "inhibitors of human PMI, primary screen, biochemical, fluorescence intensity, coupled assay (AID 1209);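 also: plate controls were DMSO vehicle for no effect and wells lacking substrate for full effect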", "settings": "purified PMI enzyme, at 20 µM, stronger effect = higher value", "values": [{"smiles": "Cc1cc(C=C2C(=O)N(C)C(=O)N(C)C2=O)c(C)n1-c1ccccc1", "inhibition": "-25.1%"}, {"smiles": "COc1cc2c(cc1O)C[C@H]1NCCc3cc4c(c-2c31)OCO4", "inhibition": "6.6%"}, {"smiles": "C=CCOC(=O)C1=C(C)OC(N)=C(C#N)[C@@]12C(=O)N(CC(N)=O)c1ccccc12", "inhibition": "-6.8%"}, {"smiles": "CNC(=O)OCc1n(C)cc[n+]1C", "inhibition": "20.7%"}, {"smiles": "CCN(CC)CCCN=Cc1c(O)n(CCc2ccc(OC)c(OC)c2)c(=O)[nH]c1=O", "inhibition": "-10.4%"}, {"smiles": "CCOC(=O)C(NC(=O)C(Cc1ccc(N(CCCl)CCCl)cc1)NC(C)=O)C(C)C", "note": "(stereo unspecified)", "inhibition": "-44.3%"}, {"smiles": "Cc1ccc(NC2=NCCCS2)c(C)c1C", "inhibition": "12.6%"}, {"smiles": "CCN(CC)c1ccc(N=Cc2c(O)n(CCC3=CCCCC3)c(=O)[nH]c2=O)cc1", "inhibition": "24.6%"}, {"smiles": "CSCCC(N=Cc1c(O)n(-c2ccc(F)cc2)c(=O)[nH]c1=O)C(=O)OC(C)(C)C", "note": "(stereo unspecified)", "inhibition": "12.2%"}, {"smiles": "C/C(=N\\N1CCCCC1c1cccnc1)c1c(O)n(C2CCCCC2)c(=S)[nH]c1=O", "note": "(stereo unspecified)", "inhibition": "5.8%"}, {"smiles": "O=C1NC(=S)N(c2ccc(Br)cc2)C(=O)/C1=C/N1CCN(C(=O)c2ccco2)CC1", "inhibition": "25.8%"}, {"smiles": "CS(=O)(=O)N1CCN(C(=N)N[N+](=O)[O-])CC1", "inhibition": "-5.1%"}, {"smiles": "CNC(C(=O)c1ccccc1)C(OC)c1ccc(C)cc1", "note": "(stereo unspecified)", "inhibition": "-37.6%"}, {"smiles": "C#CCN1C(=O)C2(C(C#N)=C(N)OC(C)=C2C(=O)OCc2ccccc2)c2ccccc21", "note": "(stereo unspecified)", "inhibition": "51.6% (active)"}, {"smiles": "CCOC(=O)c1c(C)n(Cc2ccccc2)c2ccc(OCC(O)Cn3nc(C)nc3C)cc12", "note": "(stereo unspecified)", "inhibition": "15.7%"}, {"smiles": "Nc1ccc(Cl)cc1C(=O)c1ccccc1Cl", "inhibition": "5.4%"}, {"smiles": "Cc1cc(/C=C2/C(=O)NC(=O)N(C)C2=O)c(C)n1-c1ccccc1", "inhibition": "2.6%"}, {"smiles": "Cc1cc(Oc2ccc(C(F)(F)F)cc2[N+](=O)[O-])c2c3c(c(=O)oc2c1)CCC3", "inhibition": "-1.9%"}, {"smiles": "C=CCN1C(=O)/C(=C/c2cc(C)n(-c3ccccn3)c2C)C(=O)NC1=S", "inhibition": "-25.6%"}, {"smiles": "Cc1cc(N2C(=O)CC(N3CCC(n4c(=O)[nH]c5ccccc54)CC3)C2=O)no1", "note": "(stereo unspecified)", "inhibition": "6.9%"}, {"smiles": "CCn1cc(CN2CCCC(C(=O)c3cccc(OC)c3)C2)c(C)n1", "note": "(stereo unspecified)", "inhibition": "13%"}, {"smiles": "O=C(NC(=O)N1CCC2(CC1)OCCO2)c1ccc(Cl)cc1", "inhibition": "10.2%"}, {"smiles": "O=C1C(=O)c2cccc3cccc1c23", "inhibition": "17.2%"}, {"smiles": "Cc1ccc(N2C(=O)/C(=C/N3CCN(C(=O)c4ccco4)CC3)C(=O)NC2=S)cc1C", "inhibition": "37.6%"}, {"smiles": "O=C1C(=O)c2ccccc2-c2ccccc21", "inhibition": "25.8%"}, {"smiles": "CC(=O)Nc1ccccc1C(=O)OCc1ccc(F)cc1", "inhibition": "1.8%"}, {"smiles": "CCOC(=O)c1c(C)n(Cc2ccccc2)c2ccc(OCC(O)CN3C(=O)CNC3=O)cc12", "note": "(stereo unspecified)", "inhibition": "60.1% (active)"}, {"smiles": "Cc1cc(C=C2C(=O)N(C)C(=S)N(C)C2=O)c(C)n1-c1cccnc1", "inhibition": "59.6% (active)"}, {"smiles": "C=CCN1C(=O)/C(=C/c2cc(C)n(-c3cccnc3)c2C)C(=O)NC1=S", "inhibition": "50.2% (active)"}, {"smiles": "Cc1cccc(N2C(=O)/C(=C/N3CCN(C(=O)c4ccco4)CC3)C(=O)NC2=S)c1", "inhibition": "55.5% (active)"}, {"smiles": "CN(C)C(=O)OCc1n(C)cc[n+]1C", "inhibition": "-9.3%"}, {"smiles": "O=C(CNC(=O)c1cccc(Cl)c1)Nc1ccc(Br)cc1C(=O)c1ccccc1", "inhibition": "17.1%"}, {"smiles": "Cc1ccnc(-n2c(C)cc(C=C3C(=O)N(C)C(=S)N(C)C3=O)c2C)c1", "inhibition": "23.1%"}, {"smiles": "CCOC(=O)C1=C(C)OC(N)=C(C#N)C12C(=O)N(C)c1ccccc12", "note": "(stereo unspecified)", "inhibition": "5.2%"}, {"smiles": "CCN(CC)c1ccc(N=Cc2c(O)n(CCc3ccc(OC)c(OC)c3)c(=O)[nH]c2=O)cc1", "inhibition": "50% (active)"}, {"smiles": "O=C1C=Cc2ccccc2C1=O", "inhibition": "79.1% (active)"}, {"smiles": "O=C(NC1(C(F)(F)F)Oc2ccc(Cl)cc2O1)N1CCC2(CC1)OCCO2", "note": "(stereo unspecified)", "inhibition": "79.1% (active)"}, {"smiles": "CCOC(=O)c1c(C)n(Cc2ccccc2)c2ccc(OCC(O)Cn3nc(C)cc3C)cc12", "note": "(stereo unspecified)", "inhibition": "16.3%"}, {"smiles": "CCN(CC)P(c1n(C)cc[n+]1C)N(CC)CC", "inhibition": "54.3% (active)"}, {"smiles": "O=C(NC1(C(F)(F)F)Oc2ccccc2O1)N1CCC2(CC1)OCCO2", "inhibition": "32.9%"}, {"smiles": "COc1cc(CN2CC3CC(C2)c2cccc(=O)n2C3)cc(OC)c1OC", "note": "(stereo unspecified)", "inhibition": "-1.2%"}]}]}
